# G9a inh – qHTS Assay for Inhibitors of Histone Lysine Methyltransferase G9a; Histone-lysine N-methyltransferase EHMT2 (Homo sapiens), Q96KQ7; G9a H3K9 monomethylation, AlphaScreen, 2 h; Potency, µM (doses to about 102 µM), without a hit: top-dose activity, negative = inhibition, actives largely listed as inhibitors; 8.8% of 350,000 active; AID 504332, 2011; note: potency is the fitted concentration of half-maximal effect; % is set by controls: 0 for no effect and ±100 for the full control effect; nearly all actives have a fitted effect of over 75% in size
# Target sequence (Q96KQ7 913-1193 limits assumed): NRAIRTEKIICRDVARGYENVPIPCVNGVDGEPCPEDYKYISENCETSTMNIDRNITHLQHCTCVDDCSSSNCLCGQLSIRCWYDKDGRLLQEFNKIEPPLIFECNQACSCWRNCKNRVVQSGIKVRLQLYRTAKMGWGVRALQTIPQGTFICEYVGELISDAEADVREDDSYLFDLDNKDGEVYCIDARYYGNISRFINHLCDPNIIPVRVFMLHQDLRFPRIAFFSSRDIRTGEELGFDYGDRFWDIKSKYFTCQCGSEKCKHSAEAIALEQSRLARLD
#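 Step 1: enzyme (final 20 nM) with compound, 15 min RT. Step 2: substrate peptide 500 nM and SAM 20 uM, 2 h RT. Step 3: anti-H3K9me1 antibody and AlphaScreen beads, 10 min, then plate read.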
# HP1b binding inh – HTS for Inhibitors of HP1-beta Chromodomain Interactions with Methylated Histone Tails | 0.56% of 390,000 active | Potency, µM (titrated, usually from 114 µM), for inactives: at the top dose activity change, negative = inhibition, actives largely listed as inhibitors | Chromobox protein homolog 1 (Homo sapiens), P83916 | AID 540317, 2011 | AlphaScreen HP1-beta / biotin-H3K9me3 peptide binding; note: potency is the fitted concentration of half-maximal effect; nearly all actives have a fitted effect of over 70% in size
# Target sequence (P83916 whole entry, looked up): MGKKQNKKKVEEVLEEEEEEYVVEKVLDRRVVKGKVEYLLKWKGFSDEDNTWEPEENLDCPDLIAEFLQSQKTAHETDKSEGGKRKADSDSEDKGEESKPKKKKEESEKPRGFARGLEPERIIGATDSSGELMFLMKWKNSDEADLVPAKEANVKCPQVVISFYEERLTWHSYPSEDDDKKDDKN
#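 HP1-beta protein (50 nM final) preincubated 30 min at room temperature with biotinylated H3(1-18)K9me3 peptide (50 nM) in PBS pH 7.4, 0.01% Tween-20, then compound added for 30 min. AlphaScreen streptavidin donor/nickel chelate acceptor beads (10 ug/mL final), 30 min dark, luminescence read.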
# L3MBTL1 block – qHTS Assay for the Inhibitors of L3MBTL1; Lethal(3)malignant brain tumor-like protein 1 (Homo sapiens), Q9Y468; AlphaScreen L3MBTL1–H3K9me1 peptide binding; Potency, µM (doses to about 57.1 µM), for the others: top-dose activity, negative = inhibition, hits mostly inhibitors; 0.66% of 230,000 active; AID 485360, 2010; note: potency is the fitted concentration of half-maximal effect; % is set by controls: 0 for no effect and ±100 for the full control effect; nearly all actives have a fitted effect of over 60% in size
#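 Read-out is AlphaScreen signal from streptavidin donor and nickel chelate acceptor beads (10 ug/mL final each) bridging L3MBTL1 (50 nM) and biotinylated K9-monomethylated H3(1-15) peptide (75 nM), after 30 min compound exposure at room temperature.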
# BAZ2B inh – qHTS Assay for Inhibitors of BAZ2B | Bromodomain adjacent to zinc finger domain protein 2B (Homo sapiens), Q9UIF8 | 4.4% of 360,000 active | AID 504333, 2011 | Potency, µM (doses to about 114 µM), inactives show top-dose activity change, negative = inhibition, hits mostly inhibitors | AlphaScreen BAZ2B-H3K14Ac peptide displacement; note: potency is the fitted concentration of half-maximal effect; % is set by controls: 0 for no effect and ±100 for the full control effect; nearly all actives have a fitted effect of over 60% in size
#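 AlphaScreen luminescence quantifies BAZ2B engagement of H3K14Ac peptide; the protein and biotinylated peptide are both at 50 nM final, buffer PBS pH 7.4 with 0.01% Tween-20, all steps at room temperature.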
# JMJD2A Tudor – qHTS Assay for Inhibitors of JMJD2A-Tudor Domain; Lysine-specific demethylase 4A (Homo sapiens), O75164; AlphaScreen JMJD2A-Tudor / H3K4me3 peptide binding; Potency, µM (series often up to 114 µM), inactives show at the highest dose activity change, negative = inhibition, usual class: inhibitors; 4.4% of 390,000 active; AID 504339, 2011; note: potency is the fitted concentration of half-maximal effect; % is set by controls: 0 for no effect and ±100 for the full control effect; nearly all actives have a fitted effect of over 50% in size
# PI5P4Ka inh – qHTS for Inhibitors of phosphatidylinositol 5-phosphate 4-kinase (PI5P4K) | Phosphatidylinositol 5-phosphate 4-kinase type-2 alpha (Homo sapiens), P48426 | max response, % | AID 652105, 2013 | PI5P4Kalpha enzyme, ADP-Glo luminescence, 60 min; active compounds read low | 1.2% of 330,000 active; active = max response of -50% or lower; inconclusive = between -30% and -50%; inactive = -30% or higher; note: value at the top dose of about 77 µM; % is set by controls: 0 for no effect and ±100 for the full control effect
#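 Quantitative HTS of the MLSMR library against PI5P4Kalpha with substrate. ATP added last at 5 microM final; room temperature, 60 minutes. Remaining ATP depleted, ADP converted and read as luminescence.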
# * marks the source's active call; other numbers are inactive results; ? = inconclusive; . = not tested or not shown; ! = a repeat was not active; [ ] = dose if it differs, or a comment. Shown are actives, neighbours in structure and some others; about 11% of the full set was active somewhere. Unless noted, calls come from the whole dose curve; as a rule, active = well fitted inhibition curve with a large enough effect; inconclusive = small, poorly fitted or top-dose-only effect; inactive = no such curve, though single readings can be large or run the other way.
SMILES,G9a inh,HP1b binding inh,L3MBTL1 block,BAZ2B inh,JMJD2A Tudor,PI5P4Ka inh
COc1cccc(N2C(=O)c3ccccc3C2=O)n1,.,.,.,.,6.1%,.
COc1ccc(/C=C2/SC(=S)N(Cc3ccccc3)C2=O)cc1O,22.2%,-4.8%,.,-7.2%,?,4.4
O=S(=O)(c1ccc(OCC(O)CN2CCN(c3ccc(F)cc3)CC2)cc1)N1CCOCC1 (configuration not stated),-12.0%,8.8%,-0.1%,1.4%,-14.4%,.
COc1ccc(-c2cc(OC(=O)c3ccc(Cl)cc3)c3c(C)oc(C)c3c(=O)c2)cc1,?,-0.1%,.,39.8µM*,?,.
CC(C)C(=O)Nc1ccc(N2CCN(c3ccc(F)cc3)CC2)cc1,-0.4%,33.1%,-6.6%,-2.7%,-5.6%,2.5
CCOC(=O)c1ccc(NC(=O)CC(=O)Nc2ccc3nc4n(c(=O)c3c2)CCCCC4)cc1,-26.6%[59 µM],10.1%,.,-4.8%,-19.1%,.
O=C(NC1CCCCC1)c1nn2c(C(F)(F)F)cc(-c3ccco3)nc2c1Br,?,10.2%,-11.3%,-2.0%,-6.9%,?
NC(=O)c1c(NC(NC(=O)c2ccco2)C(=O)c2ccc(Cl)cc2)sc2c1CCCC2 (configuration not stated),25.1µM*,-10.1%,.,?,?,.
O=C1C=C(Nc2ccc(Cl)cc2Cl)CC(c2ccco2)C1 (configuration not stated),50.1µM*,14.9%,.,-13.2%,-7.2%,-2.8
CCCCCCCCCCCCCCCCOCC(COP(=O)([O-])OCC[N+](C)(C)C)OC (configuration not stated),26.1%[59 µM],.,.,.,.,.
c1ccc(-n2cnnc2SCc2cn3ccccc3n2)cc1,50.1µM*,32.0%,-0.5%,2.9%,-6.4%,.
O=c1[nH]c(CN2CCN(c3ccccc3O)CC2)nc2ccccc12,?,9.4%,-4.4%,-8.2%,8.91µM*,-7.4
COc1ccc(NC2=C3CCCC=C3N(c3ccc(OC)cc3)C2=O)cc1,39.8µM*,5.7%,.,-32.3%,?,0.1
COc1ccccc1CNc1cc(-c2ccoc2)ncn1,1.1%[0.501 µM],.,.,.,.,.
Cc1ccc(CNC(=O)C(=O)NCC(c2ccco2)S(=O)(=O)c2cccs2)cc1 (configuration not stated),10.1%[59 µM],26.8%,.,-3.1%,-10.7%,.
Cc1ccc2nc(/N=C(\N)NC(=O)N3c4ccccc4Sc4ccccc43)nc(C)c2c1,50.1µM*,-11.9%,-1.2%,-32.8%,-26.4%,1.8
COC(=O)CCCC[C@H]1SC[C@H]2NC(=O)N[C@]21O,2.24µM*,.,2.24µM*,0.891µM*,.,.
O=C(Cc1ccccc1)NNC(=S)NC(=O)c1cccnc1,10µM*,17.5%,-1.3%,5.1%,25.1µM*,-4.3
CCOC(=O)c1cc(-c2ccc(Cl)cc2)nc2c1c(C)nn2CCC#N,68.1%[12.7 µM],43.2%,15.0%,2.5%,18.8%,1.3
O=C(CSc1ccsc1[N+](=O)[O-])NCc1ccco1,-46.5%,-7.4%,?,-38.4%,?,-70.7*
CC(=O)Nc1cccc(NC(=O)CSc2ccc(-c3sc(-c4ccccc4)nc3C)nn2)c1,4.6%[59 µM],32.6%,.,0.7%,-7.7%,.
Cc1ccc(Nc2nc(NCCO)c3ccccc3n2)cc1C,79.4µM*,38.7%,-1.2%,-34.1%,-35.6%,-11.2
CCN(CC)S(=O)(=O)c1ccc2oc(Nc3ccc(OC)cc3)nc2c1,19.8%,-16.8%,.,-0.9%,-20.1%,-25.6
CS(=O)(=O)c1ncc(Cl)c(C(=O)N(Cc2ccc(Cl)cc2)Cc2ccco2)n1,11.2µM*,7.4%,.,-30.7%,-35.1%,.
CNc1cc(OC)c(C(=O)N[C@@H]2CCN(Cc3ccccc3)[C@H]2C)cc1Cl,2.1%[12.7 µM],.,.,.,.,.
SMILES,G9a inh,HP1b binding inh,L3MBTL1 block,BAZ2B inh,JMJD2A Tudor,PI5P4Ka inh
CC(=O)NC1=NC(=O)/C(=C/c2cn(C(C)=O)nc2-c2ccccc2)S1,8.91µM*,?,-4.4%,-28.4%,22.4µM*,-86.5*
Cc1cc(C)cc(NC(=O)CSc2nc(=O)[nH]c3c2CCC3)c1,-6.4%[59 µM],55.2%,.,12.4%,-6.2%,.
COc1ccc(O)c(C(=O)c2cc(C(=O)NCCc3ccccc3)c(=O)n(CCc3ccccc3)c2)c1,8.91µM*,?,-28.2%,?,?,-5.3
CCOC(=O)N1CCN(C(=O)Nc2ccccc2Cl)CC1,3.3%[59 µM],19.3%,1.2%,-1.7%,-16.7%,.
O=C(O)/C(=C\c1ccco1)NC(=O)c1cccc2ccccc12,.,-11.3%,?,?,89.1µM*,.
CCCC(=O)OCCNc1cc(Sc2nc3ccccc3[nH]2)c2nonc2c1[N+](=O)[O-],?,?,0.0%,?,79.4µM*,-25.3
C/C(=C\c1ccccc1)CN1CCC(C(=O)N2CCC(C)CC2)CC1,10µM*,-29.7%,-1.4%,?,-0.8%[11.4 µM],-5.6
S=c1[nH]nc(-c2ccccn2)n1/N=C/c1ccc(Cl)cc1,2.24µM*,0.1%,15.8µM*,17.8µM*,5.62µM*,4.3
Nc1ccc(C#Cc2ccccc2)cc1,37.8%[59 µM],6.2%,4.6%,-5.1%,-6.3%,2.4
CC(C)=CCc1c2c(c3occ(-c4ccc(O)cc4)c(=O)c3c1O)C=CC(C)(C)O2,20µM*!,-12.2%,-12.4%,?,?,139.9
S=c1[nH]nc(CCc2ccc(Cl)cc2)o1,7.08µM*,67.3%,0.6%,-4.8%,-13.9%,?
O=C(NCc1ccccc1Cl)c1ccc(CS(=O)(=O)c2ccc(Br)cc2)o1,-21.9%[59 µM],12.4%,.,-12.0%,-10.4%,.
N=C1C2=C3Sc4ccccc4N3CCCC2=NN1c1cccc(S(=O)(=O)O)c1,?,22.9%,1.6%,?,-19.0%,-53.4*
CN(CC(=O)Nc1cccc(F)c1)C(=O)c1ccc2c(c1)OCCO2,10µM*,35.2%,-3.5%,-8.6%,1.4%,-8.6
O=C(c1ccco1)N1CCN(Cc2ccc(Br)cc2)CC1,15.0%[2.33 µM],19.6%,.,-1.9%,-5.3%,-0.2

# Bioassay records: PubChem, National Center for Advancing Translational Sciences (NCATS)
